Assay results from PubChem BioAssay AID1053197 (The Scripps Research Institute Molecular Screening Center, 2014).
The campaign covered roughly 370,000 compounds. About 2,600 (0.7%) were called active. Shown is part of a subset that was picked to be rich in actives. Values without a mark were called inactive.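 How the source made its calls: active means inhibition above a cutoff: mean of compounds within the control limits plus 3 SD of those (cut at about 17% in these data); inactive means the rest.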

What follows are compounds tested against Sialate O-acetylesterase (Homo sapiens) (UniProt Q9HAT2) (assay: blockers of sialate O-acetylesterase activity-probe labeling – biochemical, fluorescence polarization, FP-Rh probe, 1536-well HTS, primary screen (AID 1053197;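 further: 0% = plate median of compound wells and 100% = probe without SIAE protein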)). Settings: SIAE FP-Rh probe binding, at 9.66 µM, hits give high values.
Sequence of Sialate O-acetylesterase (Homo sapiens) (Q9HAT2 whole entry, looked up): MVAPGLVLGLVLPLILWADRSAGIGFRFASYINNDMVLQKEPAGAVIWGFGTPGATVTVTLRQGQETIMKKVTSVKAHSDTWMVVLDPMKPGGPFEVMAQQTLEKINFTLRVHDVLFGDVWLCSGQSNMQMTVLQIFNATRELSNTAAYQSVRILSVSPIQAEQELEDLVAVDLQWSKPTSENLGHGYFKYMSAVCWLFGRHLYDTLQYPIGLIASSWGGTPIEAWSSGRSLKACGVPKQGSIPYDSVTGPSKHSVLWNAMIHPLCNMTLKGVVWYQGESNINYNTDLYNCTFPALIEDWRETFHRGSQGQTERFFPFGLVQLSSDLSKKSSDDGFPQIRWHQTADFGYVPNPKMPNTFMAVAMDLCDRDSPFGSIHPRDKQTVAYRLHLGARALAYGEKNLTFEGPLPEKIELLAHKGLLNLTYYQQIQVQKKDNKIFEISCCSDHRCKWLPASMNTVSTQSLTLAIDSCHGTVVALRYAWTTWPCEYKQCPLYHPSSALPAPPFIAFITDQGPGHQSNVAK
Compound `Cc1nn(-c2ccccc2)c(C)c1NC(=O)COC(=O)c1cc(Cl)ccc1O` has an inhibition of -4.36%.
In the case of `COc1ccccc1/C=C/C=N/NC(=O)CN1CCN(Cc2ccccc2)CC1`, the inhibition is reported as 17.3% (active).
`C=CCN(C)CC#Cc1ccccc1` gave an inhibition of 1.7%.
For `COc1cc(C(=O)Nn2c(O)c(C3=c4ccccc4=NC3=O)sc2=S)ccc1O`, the inhibition was 40.2% (active).
`CC1CC(C)CN(C/C=C/c2ccccc2[N+](=O)[O-])C1` (stereo not given) showed an inhibition of 2.91%.
In the case of `COC(=O)C[C@@H]1CC[C@H]2[C@@H](COc3ccc(NS(=O)(=O)CC(F)(F)F)cc3C(=O)N2C)O1`, the inhibition is reported as 8.2%.
For `C[C@@H]1CN([C@@H](C)CO)C(=O)c2cccc(NC(=O)Nc3cccc4ccccc34)c2O[C@H]1CN(C)S(=O)(=O)c1ccccc1F`, the inhibition was -1.21%.
`Cc1cccc(C2C3=C(CCCC3=O)N=C3c4ccccc4C(=O)C32)c1` (stereo not given) was tested, and the inhibition was 6.75%.
With `COc1ccc(N2CCN(CCNS(=O)(=O)c3ccc([N+](=O)[O-])cc3)CC2)cc1` the inhibition was 1.89%.
`c1coc(CCNc2ncnc3ccc(-c4ccc5c(c4)OCO5)cc23)c1` showed an inhibition of -15.4%.
`N#CCC[C@H]1CC[C@]2(CCCN(Cc3ccc(Cl)cc3)C2)O1` was tested, and the inhibition was 1.15%.
Compound `CN[C@H]1C[C@H]2c3cc(N4CCOCC4)ccc3CCN2C[C@H]1[C@H](C)O` has an inhibition of 3.31%.
`COc1ccc(-n2c(SCC(=O)NC3CCCC3)nnc2-c2ccncc2)cc1` showed an inhibition of 6.27%.
In the case of `CCCn1c(O)c(CN2CCCC(C)C2)c(C)c(C#N)c1=O` (stereo not given), the inhibition is reported as 43.7% (active).
With `CC(=O)CSc1nnc(CSc2ncccn2)n1C1CCCCC1` the inhibition was 23.7% (active).
In the case of `CCOC(=O)N1CCN(C(=O)C[C@@H]2C(=O)N(CCc3ccc(Cl)cc3)C3=CCCC[C@]32C(=O)OCC)CC1`, the inhibition is reported as 2.23%.
With `COc1ccc(OC)c(CN2CCN(C(=O)CNC(=O)c3cc(C)cc(C)c3)CC2)c1` the inhibition was 21.8% (active).
For `N#CC(C(N)=O)=C1CCC2(CC1)OCCCCO2`, the inhibition was -1.29%.
`CC(C)CSc1nnc(-c2cccnc2)n1Cc1ccccc1` showed an inhibition of 0.87%.
`CCOC(=O)[C@]12CCCCC/C=C\1N(Cc1ccc(OC)cc1)C(=O)[C@H]2CC(=O)NCc1ccc(C)o1` gave an inhibition of 4.67%.
Compound `O=C(CSc1nc2sc3c(c2c(=O)n1-c1ccccc1)CCCC3)NN=Cc1ccc(OCc2ccccc2)cc1` has an inhibition of 8.02%.
`CCOC(=O)C(=O)N(Cc1ccccc1)c1ccccc1C(=O)Nc1cc(OC)ccc1OC` showed an inhibition of -7.2%.
`Cc1cc(NS(=O)(=O)c2ccc(NC(=O)CSc3nnc(SCc4ccc(F)cc4)s3)cc2)nc(C)n1` showed an inhibition of -8.85%.
`Cc1cc2nc3c(=O)[nH]c(=O)nc-3n(C[C@H](O)[C@H](O)[C@H](O)CO)c2cc1C` showed an inhibition of 6.59%.
With `Nc1[nH]c(/C=C2/CCCCC2n2[nH]c(=O)n(-c3ccccc3)c2=O)c(Cc2ccccc2)[n+]1Cc1ccccc1` (stereo not given) the inhibition was 10.8%.
Compound `Cc1ccc(Cn2cc(CN3[C@@H](CC(C)C)COc4ccc(Cl)cc4S3(=O)=O)nn2)cc1` has an inhibition of 1.1%.
For `COc1ccc(-c2nnc(SCC(=O)c3ccc4c(c3)OCCO4)o2)cc1`, the inhibition was -8.81%.
With `S=C(Nc1ccc(Br)cc1)NC1CCN(Cc2ccccc2)CC1` the inhibition was 17.1% (active).
`CC1(C)C/C(=C(/C#N)C(N)=O)CCO1` was tested, and the inhibition was 17.1% (active).
With `Cc1ccc(NC(=O)Cc2cccc(F)c2)c(S(=O)(=O)N2CCOCC2)c1` the inhibition was -2.62%.
For `O=[N+]([O-])c1cc([N+](=O)[O-])c2cccnc2c1O`, the inhibition was 0.23%.
Work on `Cc1ccc(-n2c(SCC(=O)Nc3ccc(S(=O)(=O)Nc4nccs4)cc3)nnc2-c2cccnc2)cc1` yielded an inhibition of -10.3%.
Compound `CCOC(=O)c1cccc(NC(=O)CN(C)S(=O)(=O)c2ccc(-c3cocn3)s2)c1` has an inhibition of 2.17%.
Compound `COC(=O)[C@]1(C#N)CC(=O)N(CC2CCCCC2)[C@@H]1c1ccccc1` has an inhibition of 2.31%.
`CCC(C)c1ccc(O)c(/C=N/O)c1` (stereo not given) was tested, and the inhibition was 23.1% (active).
For `CCCCn1c(N)c(N(CC(C)C)C(=O)CN(C)S(=O)(=O)c2ccc(F)cc2)c(=O)[nH]c1=O`, the inhibition was 2.93%.
Compound `COC(=O)C[C@@H]1CC[C@@H]2[C@@H](COc3ccc(NC(=O)Nc4ccc(F)c(F)c4)cc3C(=O)N2C)O1` has an inhibition of -2.22%.
With `O=C1CC(c2ccccc2)=NN1c1ccc([N+](=O)[O-])cc1` the inhibition was 19.8% (active).
For `COc1cc(/C=C/C(=O)OCC(=O)NCCCc2ccccc2)ccc1O`, the inhibition was 9.1%.
In the case of `COc1ccc(C2NC(=O)C(=O)/C2=C(\O)c2ccc(Cl)cc2)cc1OC` (stereo not given), the inhibition is reported as 0.15%.
For `c1ccc2[nH]c(-c3nc4ccccc4[nH]3)nc2c1`, the inhibition was 47.9% (active).
In the case of `O=C(NN=C1CCC(=NNC(=O)c2cccnc2)CC1)c1cccnc1`, the inhibition is reported as 20.1% (active).
`COc1ccccc1N1CCN(c2ccc([N+](=O)[O-])nc2)CC1` showed an inhibition of 3.93%.
Compound `COc1ccc(CN2C(=O)N3Cc4cc(OC)ccc4C3CS2(=O)=O)cc1` (stereo not given) has an inhibition of -3.42%.
`c1ccc(CNCc2ccc(CNCc3ccccc3)cc2)cc1` gave an inhibition of -0.12%.
In the case of `CCN(C(=O)COC(=O)C1CCN(S(=O)(=O)c2ccc(C)c(C)c2)CC1)C1CCS(=O)(=O)C1` (stereo not given), the inhibition is reported as 26.2% (active).
For `CC(=O)Nc1nc2ncccn2c1-c1ccc(C(F)(F)F)cc1`, the inhibition was 4.66%.
`Cc1[nH]c2ccccc2c1C(=O)CN1CCCC(C)C1` (stereo not given) gave an inhibition of -6.16%.
Compound `COc1ccc(C(=O)CSc2nnc(-c3cnccn3)n2-c2ccc(C)cc2)cc1` has an inhibition of 4.14%.
Work on `COC(=O)c1c(C(=O)OC)c2n(c1C)CCS2` yielded an inhibition of -0.54%.
`COC(=O)[C@]12C[C@H](CC(=O)NCCCN3CCCC3=O)C(=O)N(CCc3ccc(OC)c(OC)c3)C1=C[C@H](COCc1ccccc1)O[C@@H]2C` was tested, and the inhibition was -1.06%.
Work on `CCOc1cc(N2CCOCC2)c(OCC)cc1NC(=O)C1=NN(c2cccc(C)c2)C(=O)CC1` yielded an inhibition of 7.16%.
`CC(=O)N1CCc2cc(S(=O)(=O)NCCC(=O)N3CCCC3)ccc21` gave an inhibition of -1.37%.
`NC(=O)C1(N2CCCCC2)CCN(C(=O)c2ccc(C#Cc3ccccc3)o2)CC1` was tested, and the inhibition was -5.47%.
Compound `COC(=O)C12C=C3CC(c4ccccc4)=C3C(=O)N1Cc1[nH]c3ccccc3c1C2` (stereo not given) has an inhibition of 5.02%.
For `COC(=O)C1CN(CC(C)C)CCS(=O)(=O)N1Cc1ccc(F)cc1` (stereo not given), the inhibition was -0.32%.
Compound `Cn1c(CC(=O)Nc2ccc(F)cc2)nnc1SCC(=O)NC1CCCCC1` has an inhibition of 2.38%.
Compound `CC(=O)Nc1ccc(C(=O)CSc2nnc(Cc3ccccc3)o2)cc1` has an inhibition of -1.29%.
`COc1ccc(C(=O)O)cc1S(=O)(=O)NC1CCN(Cc2ccccc2)CC1` was tested, and the inhibition was 0.4%.
`O=C(NCc1cccnc1)c1ccc2nc([C@@H]3O[C@H](CO)[C@H](O)[C@H](O)[C@H]3O)[nH]c2c1` gave an inhibition of -0.84%.
For `CS(=O)(=O)N(CC(=O)Nc1ccc(F)cc1F)c1cccc([N+](=O)[O-])c1`, the inhibition was 5.36%.
In the case of `CCOC(=O)C(=O)C1C(=O)Nc2ccccc21` (stereo not given), the inhibition is reported as 20.6% (active).
`C/C(N)=C(/C#N)C(=O)COC(=O)C1=NN(c2ccccc2)C(=O)CC1` gave an inhibition of 0.03%.
With `CN(CC(=O)Nc1cccc(F)c1)CC(=O)Nc1cccc([N+](=O)[O-])c1` the inhibition was 21.2% (active).
With `CC(C)CNc1cccc2c1S(=O)(=O)N(Cc1cn(Cc3ccc(Cl)cc3)nn1)Cc1ccccc1O2` the inhibition was 3.21%.
`Cc1nc(-c2ccc(F)cc2)c(CC(=O)N(C)CC(=O)Nc2c(C)cccc2C)s1` was tested, and the inhibition was -6.4%.
For `N[C@@H](Cc1ccccc1)C(=O)N1CCC[C@@H]1C(=O)N1CCC2CCN(S(=O)(=O)c3ccccc3)CC21` (stereo not given in full), the inhibition was 1.02%.
`O=C(Nc1cccc(Cc2ccccc2)c1)Nc1ccc2nc([C@@H]3O[C@H](CO)[C@@H](O)[C@H](O)[C@H]3O)[nH]c2c1` was tested, and the inhibition was 21% (active).
With `CC(C)(C)c1cnnn1-c1ccc([N+](=O)[O-])cc1` the inhibition was -4.05%.
For `CCN(CC)C(=O)CC[C@H]1CC[C@]2(CCCN(Cc3ccc(Cl)cc3)C2)O1`, the inhibition was -1%.
For `Nn1c(SCC(=O)N2c3ccccc3Sc3ccccc32)nnc1-c1n[nH]c2c1CCC2`, the inhibition was -8.15%.
In the case of `NCCCNC(=S)NCCCN(Cc1ccc(Cl)cc1)c1ccc(Br)cn1`, the inhibition is reported as -4.09%.
`CCC(=O)Nc1ccc2c(c1)C(=O)N(C)[C@H]1CC[C@H](CC(=O)NCCOC)O[C@@H]1CO2` showed an inhibition of -4.02%.
Work on `CC(=O)OC12CCCN(C1)/C(=C/c1ccncc1)C2` (stereo not given) yielded an inhibition of 0.93%.
In the case of `C=CCN1C(=O)[C@@H](CC(=O)NCCCCc2ccccc2)[C@]2(C(=O)OCC)CCCCC/C=C/12`, the inhibition is reported as -2.6%.
`C[C@H]1[C@H](NC(=O)c2cccc(N(C)C)c2)CC[C@@]23CCCN2C(=O)CCC[C@@H]13` showed an inhibition of 0.13%.
Compound `CC(=O)Nc1ccc(S(=O)(=O)N2CCCC2C(=O)O)cc1` (stereo not given) has an inhibition of -4.8%.
With `O=C(c1c[nH]c2ccccc12)N1CCC(Oc2cccnc2)CC1` the inhibition was 7.61%.
For `COCCCNC(=O)C[C@H]1C[C@@]2(C(=O)OC)C(=C[C@H](C(C)(C)C)O[C@@H]2C)N(Cc2ccc(Cl)cc2Cl)C1=O`, the inhibition was -5.63%.
For `CCn1c(=O)n(CC)c2cc(N3CCCC3)c(NC(=O)c3ccccc3Br)cc21`, the inhibition was 17.9% (active).
`CCN(CC)S(=O)(=O)c1cc(C(=O)Nc2cc(S(=O)(=O)N3CCOCC3)ccc2N2CCCC2)ccc1F` showed an inhibition of 1.03%.
`FC(F)(F)c1cccc(Cn2ccc3ccc(-c4ccc5ccn(Cc6ccccc6)c5c4)cc32)c1` gave an inhibition of -4.98%.
`COc1cc(OC)cc(C(=O)NCC(=O)N2CCCCCCC2)c1` gave an inhibition of 0.93%.
`C=CCN1C(=O)[C@@H](CC(=O)NCCCOCCCC)[C@]2(C(=O)OCC)CCCCC/C=C/12` was tested, and the inhibition was -0.48%.
In the case of `O=C(NCc1ccco1)/C(=C\c1cccc([N+](=O)[O-])c1)NC(=O)c1ccco1`, the inhibition is reported as -0.85%.
